The values that follow come from PubChem BioAssay AID624296 (National Center for Advancing Translational Sciences (NCATS), 2012).

The campaign covered roughly 350,000 compounds. About 9,900 (2.8%) were called active. Where a call stands in place of a potency, no number is given. Another 15% or so got no clear call; they are omitted. The call rests on the fitted dose curve; in most records, active means well fitted activation curve with a large enough effect; inconclusive means small, poorly fitted or top-dose-only effect; inactive means no such curve, though single readings can be large or run the other way. The full list was thinned out, with actives kept by preference.
Potency means the concentration at half of the fitted maximal effect.

The assay is described as follows: A quantitative high throughput screen for small molecules that induce DNA re-replication in MCF 10a normal breast cells. Further: nearly all actives have a fitted effect of over 50% in size. To be noted: MCF 10A DNA re-replication, Hoechst nuclear intensity, 48 h; series mostly up to 46.1 µM.
As for `CC/C(=C(/c1ccccc1)c1ccc(OCC[N+](C)(C)C)cc1)c1ccccc1`, the Potency entry is “inactive”.

Regarding `Cn1c(=O)[nH]c2c(c(C(=O)O)nn2C)c1=O`, the Potency entry was “inactive”.

As for `CCC(=O)Nc1sc(C(=O)N2CCCCC2)c(C)c1C#N`, the Potency entry was “inactive”.

For `NN=C(NN=Cc1ccccc1)c1ccccc1`, the Potency result is “inactive”.

With `Cc1ccc(S(=O)(=O)NC2CCCCCC2)cc1`, the Potency entry was “inactive”.

As for `COc1ccc(CNC(=O)c2cc3c(=O)n4ccccc4nc3n(CC3CCCO3)c2=N)cc1` (centres undefined), the Potency was 9.2 µM (active).

Take `O=C(/C=C/c1cccc(C(F)(F)F)c1)N1CCN(c2ccccn2)CC1`: the Potency was 9.2 µM (active).

As for `Cc1cn(C2CC(O)C(CO)O2)c(=O)n(CCCc2ccccc2)c1=O` (centres undefined), the Potency result is “inactive”.

`O=C(Cc1ccc(Br)cc1)N1CCN(c2ccccn2)CC1`: the Potency entry was “inactive”.

As to `CCN(C[C@H]1N[C@@](CC)(C(=O)OC)[C@H]2C(=O)N(C)C(=O)[C@@H]12)C(=O)Nc1ccc(F)cc1`, the Potency entry was “inactive”.

For `COc1ccc(CNc2ncnc3ccccc23)cc1`, the Potency entry was “inactive”.

In the case of `CCCCn1c(N)c(N(CCC(C)C)C(=O)COC(=O)c2ccc(CC)cc2)c(=O)[nH]c1=O`, the Potency entry is “inactive”.

With `CC(C)OC(=O)c1ccc(NCc2cc(O)ccc2O)cc1Cl`, the Potency is 1.64 µM (active).

In the case of `COc1ccc(-c2cc(C(=O)n3cnc4ccccc43)c3ccccc3n2)cc1`, the Potency result is “inactive”.

With `S=c1[nH]c(-c2cccs2)cn1-c1ccccc1`, the Potency result was “inactive”.

Turning to `O=c1c(Cl)c(NC2CC2)cnn1-c1ccccc1`, the Potency result is “inactive”.

Take `Cc1cc(NC(=O)CSc2nc3cc(Cl)ccc3c(=O)n2Cc2ccco2)no1`: the Potency was 18.4 µM (active).

`NS(=O)(=O)c1ccc(CNC(=S)NC(=O)c2ccco2)cc1`: the Potency entry is “inactive”.

For `COc1ccc(/C=C/C(=O)OCC(=O)N2CCN(S(=O)(=O)c3ccc(C)cc3C)CC2)cc1OC`, the Potency entry is “inactive”.

On to `CC(C#N)(NC(=O)CN1CCN(S(=O)(=O)c2cc(C(F)(F)F)ccc2Cl)CC1)C1CC1` (centres undefined), for which the Potency result was “inactive”.

`C/C(=N\Nc1ccccc1)c1cccs1`: the Potency result is “inactive”.

As for `CCOC(=O)c1sc(NC(=O)COc2ncnc3ccccc23)c(C(=O)OCC)c1C`, the Potency entry is “inactive”.

As for `COc1ccc(-c2cc3ncccc3cn2)cc1`, the Potency entry was “inactive”.

Regarding `Cn1c(SCC(=O)Nc2ccc(N3CCOCC3)cc2)nnc1C(F)(F)F`, the Potency entry was “inactive”.

In the case of `COc1ccc(/C=C/C(=O)OCC(=O)NC2CCCCCC2)cc1OC`, the Potency entry is “inactive”.

As for `COc1cc(N)c(Cl)cc1C(=O)OCC(=O)c1ccc2c(c1)NC(=O)CO2`, the Potency entry is “inactive”.

Consider `CC(=O)Nc1cccc(C(=O)Nc2nc(C)cs2)c1`, for which the Potency result is “inactive”.

Regarding `C=CCn1c(SCc2c(C)noc2C)nc2sc3c(c2c1=O)CCC(C)C3` (centres undefined), the Potency was 3.66 µM (active).

As for `CC(OC(=O)c1ccc([N+](=O)[O-])cc1)C(=O)NCC1CCCCC1` (centres undefined), the Potency entry is “inactive”.

As for `COC(OC)c1ccnc(SCc2ccccc2Cl)n1`, the Potency result was “inactive”.

With `CCOC(=O)c1c(-c2ccccc2)oc2ccc(OCC(=O)NN)cc12`, the Potency result is “inactive”.

In the case of `COc1ccc(CN(C)C(=O)c2cc(-c3ccc(C)cc3C)nc3ccccc23)c(OC)c1OC`, the Potency was 23.1 µM (active).

With `O=C1COc2ccc(C(=O)COC(=O)c3ccccc3Cl)cc2N1`, the Potency entry was “inactive”.

Consider `CC(=O)Nc1ccc(C(=O)N(C2=NC(C)CS2)c2ccc(Cl)cc2)cc1` (centres undefined), for which the Potency was 5.17 µM (active).

On to `COc1ccc2[nH]c(=O)c(CNc3ccc(C)c(C)c3)cc2c1`, for which the Potency was 14.6 µM (active).

Consider `O=C(Nc1ccc2ccccc2c1)Nc1ccc2snnc2c1`, for which the Potency was 5.8 µM (active).

Consider `COc1ccc(S(=O)(=O)N2CCOCC2)cc1NC(=O)CSc1cc(C)ccc1C`, for which the Potency result was “inactive”.

Take `Cc1cccc(NS(=O)(=O)c2ccc(C)c(C(=O)NCC(c3ccccc3)N(C)C)c2)c1` (centres undefined): the Potency entry was “inactive”.

As for `Cc1ccc(S(=O)(=O)N2CCCCC2)cc1NC(=O)CCNC(=O)c1ccccc1`, the Potency result was “inactive”.

Turning to `CCCSc1ccc([C@H]2N[C@@](Cc3ccccc3)(C(=O)OC)[C@H]3C(=O)N(C)C(=O)[C@@H]23)cc1`, the Potency entry is “inactive”.

Regarding `COc1ccccc1NC(=O)N(O)C1(C#N)CCCCC1`, the Potency result is “inactive”.

Consider `Cc1cc(C(=O)COc2ccc(Br)cc2F)c(C)n1C1CC1`, for which the Potency entry is “inactive”.

For `Cc1ccc(/C=N/NC(=O)c2sccc2OCc2ccc(F)cc2)cc1`, the Potency was 6.51 µM (active).

In the case of `Cc1ccc(C(=O)N/C(=C\c2cn(C)c3ccccc23)C(=O)N2CCN(C)CC2)cc1`, the Potency result was “inactive”.

`S=c1[nH]nc(COc2ccccc2)n1-c1ccccc1`: the Potency entry was “inactive”.

With `C[C@H](CO)N1C[C@H](C)[C@H](CN(C)CC2CC2)Oc2ccc(NC(=O)CCN3CCOCC3)cc2C1=O`, the Potency entry is “inactive”.

On to `COc1ccc(S(=O)(=O)N2CCN(c3cnccn3)CC2)cc1`, for which the Potency entry is “inactive”.

With `O=C(O)c1cccc(S(=O)(=O)N2CC=C(c3ccccc3)CC2)c1`, the Potency result is “inactive”.

With `CC1CCN(C(=O)c2ccc(S(=O)(=O)Cc3cc(F)ccc3F)c([N+](=O)[O-])c2)CC1`, the Potency was 18.4 µM (active).

Take `COc1ccccc1N1CCN(CC(=O)Nc2ccnn2C2CCCC2)CC1`: the Potency entry was “inactive”.

With `O=C(COC(=O)c1cccnc1Cl)Nc1ccc(S(=O)(=O)N2CCOCC2)cc1`, the Potency entry was “inactive”.

Take `CCCn1nc(C(=O)OCc2nc(N)nc(Nc3ccccc3C)n2)c2ccccc2c1=O`: the Potency entry is “inactive”.

For `COc1ccc(CCNC(=O)Cn2c(=O)n(CC3CCCO3)c(=O)c3ccccc32)cc1OC` (centres undefined), the Potency result was “inactive”.

As to `COc1ccc(C(=O)COC(=O)CN2C(=O)C3CC=CCC3C2=O)c(OC)c1` (centres undefined), the Potency entry was “inactive”.

`Nc1ncnc2c1cnn2C1CC(O)C(CO)O1` (centres undefined): the Potency result is “inactive”.

In the case of `Cc1ccc(NS(=O)(=O)c2ccc(C)c(NC(=O)COc3ccc4ccccc4c3)c2)c(C)c1`, the Potency entry is “inactive”.

Turning to `O=C(CP(=O)(c1ccccc1)c1ccccc1)N1CCOCC1`, the Potency result was “inactive”.

Consider `COC(=O)c1sc2ncccc2c1OCc1ccc(Cl)cc1Cl`, for which the activity, positive = re-replication is -182% [at 0.0737 µM] (inactive).

For `CC(=O)Nc1ccc(OCC(=O)NCc2ccc(C)cc2)cc1`, the Potency is 1.16 µM (active).

As to `CC(C)(C)OC(=O)C[C@@H]1C/C=C\C[C@@H](CC(=O)NCCO)C(=O)N[C@H](Cc2c[nH]c3ccccc23)COC1=O`, the Potency entry was “inactive”.

With `Cc1cccc(NS(=O)(=O)c2ccc(C)c(C(=O)NCc3cccnc3)c2)c1`, the Potency result was “inactive”.

As to `Cc1ccsc1C(=O)NC1CCCCC1C` (centres undefined), the Potency result is “inactive”.

With `CC(=O)Nc1ccc(NC(=O)C(NS(=O)(=O)c2ccc3c(c2)OCCO3)C(C)C)cc1` (centres undefined), the Potency result was “inactive”.

For `CC(CC(=O)Nc1cc(C(F)(F)F)ccc1Cl)c1ccccc1` (centres undefined), the Potency entry was “inactive”.
